Compounds with a hit are over-represented: about 28% of the library has one in this group of screens.
CYP2C9 inhib: human CYP2C9 inhibition | inhibition, % at 5 µM | 96,000 tested, 20% active | P11712 | AID 777 | CYP2C9 Supersomes, luciferin-H conversion, luminescence;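 active = blocking of liver enzyme CYP2C9 beyond about 50% at 5 µM, limit read from the data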
Mac1 fbg enh: CD11b/CD18-fibrinogen binding enhancement; K562 CD11b/CD18 adhesion to fibrinogen, ATPlite luminescence; 93,000 tested, 0.07% active; activation, % at 10 µM; P05107+P11215;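 active = 10 µM primary screen giving 50% or more activity, confirmed by 40% or more on retest at that dose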
Target sequence (P05107 whole entry, looked up, other chains not shown): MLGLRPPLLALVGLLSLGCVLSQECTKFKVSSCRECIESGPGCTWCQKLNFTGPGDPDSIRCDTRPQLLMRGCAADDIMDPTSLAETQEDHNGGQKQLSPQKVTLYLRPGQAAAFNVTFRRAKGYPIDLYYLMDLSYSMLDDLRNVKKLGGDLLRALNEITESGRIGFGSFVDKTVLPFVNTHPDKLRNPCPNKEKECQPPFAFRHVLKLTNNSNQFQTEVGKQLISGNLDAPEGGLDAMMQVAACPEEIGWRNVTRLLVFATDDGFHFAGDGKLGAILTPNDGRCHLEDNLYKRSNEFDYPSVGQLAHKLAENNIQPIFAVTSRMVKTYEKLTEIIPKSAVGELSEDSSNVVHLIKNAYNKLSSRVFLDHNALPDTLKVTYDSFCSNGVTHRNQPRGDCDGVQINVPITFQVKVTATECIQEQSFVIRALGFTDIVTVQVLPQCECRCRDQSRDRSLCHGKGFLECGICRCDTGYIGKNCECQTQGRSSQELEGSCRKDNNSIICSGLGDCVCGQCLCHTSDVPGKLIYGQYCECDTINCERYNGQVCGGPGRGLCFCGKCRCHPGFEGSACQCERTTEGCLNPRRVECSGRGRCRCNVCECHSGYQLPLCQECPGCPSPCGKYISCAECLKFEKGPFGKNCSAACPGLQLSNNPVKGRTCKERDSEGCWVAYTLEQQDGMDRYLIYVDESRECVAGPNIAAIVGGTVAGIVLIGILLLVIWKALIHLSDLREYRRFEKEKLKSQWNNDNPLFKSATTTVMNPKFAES
CYP2C19 inhib: human CYP2C19 inhibition; P33261; CYP2C19 Supersomes, luciferin-H EGE luminescence, 30 min; inhibition, % at 5 µM; 96,000 tested, 21% active; AID 778;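 active = CYP2C19 inhibition above a set limit at 5 µM in the primary screen, cut at about 50% in these data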;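 also: plate controls were negative control wells for no effect and 2.5 mM tranylcypromine positive control for full effect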
CD11b adhes inh: blocks human CD11b/CD18 adhesion to fibrinogen. 93,000 tested, 0.54% active. inhibition, % at 10 µM. K562 CD11b/CD18 adhesion to fibrinogen, ATPlite luminescence; Mn2+ added to activate the integrin. P05107+P11215;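 active = primary inhibition of 50% or more at 10 µM, then 40% or more on retest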
CYP2C9 act: increases human cytochrome P450 2C9 activity. AID 1024. 96,000 tested, 1.4% active. P11712. recombinant CYP2C9, luciferin-H conversion, luminescence; active compounds read high; factor 1 = untreated enzyme, 0 = blocked. activation factor at 5 µM;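 active = activation factor of 2 or more for CYP2C9 at a 5 µM dose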;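 also: 0 = sulfaphenazole-blocked wells and 1 = vehicle-only wells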
CYP2C19 activ: cytochrome P450 2C19 (human) activation; activation factor at 5 µM; 96,000 tested, under 10 active; recombinant CYP2C19, luciferin-H EGE luminescence; active compounds read high; 0 = fully inhibited enzyme, 1 = untreated enzyme; P33261;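 active = activation factor of at least 2 at 5 µM in the primary screen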;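 also: 0 = wells with 2.5 mM tranylcypromine and 1 = vehicle-only wells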
The depositor's hits bear a star.

What do the screens show for `Cc1cccc(NC(NC(=O)c2cccnc2)C(Cl)(Cl)Cl)c1` (configuration not stated)?
CYP2C9 inhib: 83*; CYP2C19 inhib: 48; CYP2C9 act: 0.2; CYP2C19 activ: 0.5

Results for Cc1cc(C)c(C#N)c(=N)o1 ?
CYP2C9 inhib: 0; Mac1 fbg enh: 4; CYP2C19 inhib: 6; CD11b adhes inh: -2; CYP2C9 act: 1; CYP2C19 activ: 0.9

Results for CCOC(=O)c1cc(C)n(CCc2ccccc2)c1C ?
CYP2C9 inhib: 34; Mac1 fbg enh: 8; CYP2C19 inhib: 8; CD11b adhes inh: 5; CYP2C9 act: 0.7; CYP2C19 activ: 0.9

What do the screens show for `Cc1noc(C)c1S(=O)(=O)N1CCCC(C(=O)N2CCN(C3CCCCC3)CC2)C1` (configuration not stated)?
CYP2C9 inhib: 19; Mac1 fbg enh: 2; CYP2C19 inhib: -21; CD11b adhes inh: 10; CYP2C9 act: 0.8; CYP2C19 activ: 1.2

How did COc1ccccc1CN(Cc1cc2cc(C)ccc2[nH]c1=O)Cc1nnnn1Cc1ccco1 do in these assays?
CYP2C9 inhib: 98*; Mac1 fbg enh: -1; CYP2C19 inhib: 99*; CD11b adhes inh: 7; CYP2C9 act: 0; CYP2C19 activ: 0

Results for Cn1ccnc1SCc1cn2cc(Br)ccc2n1 ?
CYP2C9 inhib: 2; Mac1 fbg enh: -2; CYP2C19 inhib: 65*; CD11b adhes inh: -12; CYP2C9 act: 1; CYP2C19 activ: 0.4

Results for CCOC(=O)c1cccc(NC(=O)CSc2nc3ccccc3c(=O)n2CC)c1 ?
CYP2C9 inhib: 51*; Mac1 fbg enh: -1; CYP2C19 inhib: 8; CD11b adhes inh: -36; CYP2C9 act: 0.5; CYP2C19 activ: 0.9

Results for C#CCSC1=C(C#N)C(c2cccs2)C(C(=O)OCC)=C(C)N1 (configuration not stated) ?
CYP2C9 inhib: 72*; Mac1 fbg enh: 1; CYP2C19 inhib: 64*; CD11b adhes inh: 24; CYP2C9 act: 0.3; CYP2C19 activ: 0.4

What do the screens show for `CCN1CCc2c(sc(N)c2C#N)C1`?
CYP2C9 inhib: 5; Mac1 fbg enh: -3; CYP2C19 inhib: 0; CD11b adhes inh: 2; CYP2C9 act: 1; CYP2C19 activ: 1

How did O=C(CSc1nnc(Nc2ccccc2)s1)Nc1cccc(S(=O)(=O)N2CCCCC2)c1 do in these assays?
Mac1 fbg enh: -3; CD11b adhes inh: 62

How did CCOC(=O)c1ccccc1NS(=O)(=O)c1ccc(OCC)cc1 do in these assays?
CYP2C9 inhib: 40; Mac1 fbg enh: -5; CYP2C19 inhib: 70*; CD11b adhes inh: 16; CYP2C9 act: 0.6; CYP2C19 activ: 0.3

Results for COc1ccc(OC)c(NC(=O)CSC2=C(C#N)C(c3ccco3)C3=C(CCCC3=O)N2)c1 (configuration not stated) ?
CYP2C9 inhib: 86*; Mac1 fbg enh: -5; CYP2C19 inhib: 84*; CD11b adhes inh: -6; CYP2C9 act: 0.1; CYP2C19 activ: 0.2

Results for CSC1=NCCN1C(=O)COc1ccc2ccccc2c1 ?
CYP2C9 inhib: 32; Mac1 fbg enh: 1; CYP2C19 inhib: 88*; CD11b adhes inh: -1; CYP2C9 act: 0.7; CYP2C19 activ: 0.1

Results for COc1ccccc1NS(=O)(=O)c1cccc(NC(=O)c2ccc3ccccc3n2)c1 ?
Mac1 fbg enh: -6; CD11b adhes inh: 72

What do the screens show for `O=C(N/N=C/C1C(c2ccccc2)C1(Cl)Cl)c1cccc(Br)c1` (configuration not stated)?
CYP2C9 inhib: 70*; Mac1 fbg enh: 3; CYP2C19 inhib: 18; CD11b adhes inh: -5; CYP2C9 act: 0.3; CYP2C19 activ: 0.8

Results for COC(=O)C1=C(C)NC(=O)CC1c1ccc(C(=O)OC)cc1 (configuration not stated) ?
CYP2C9 inhib: 13; Mac1 fbg enh: -2; CYP2C19 inhib: 21; CD11b adhes inh: -3; CYP2C9 act: 0.9; CYP2C19 activ: 0.8

What do the screens show for `Cc1nnc(SCC(=O)NNC(=O)C(C)C)[nH]c1=O`?
Mac1 fbg enh: -3; CD11b adhes inh: 5

Results for CC1CN(Cc2cc(=O)[nH]c(C3CC3)n2)CC(C)O1 (configuration not stated) ?
CYP2C9 inhib: -11; Mac1 fbg enh: 4; CYP2C19 inhib: 12; CD11b adhes inh: 6; CYP2C9 act: 1.1; CYP2C19 activ: 0.9

How did CCOc1ccc(NC(=O)CN2CCN(CC(=O)Nc3ccc(F)cc3)CC2)cc1 do in these assays?
CYP2C9 inhib: 2; CYP2C19 inhib: 8; CYP2C9 act: 1; CYP2C19 activ: 0.9

What do the screens show for `CC1CCN(S(=O)(=O)c2ccc(NC(=O)c3cccs3)cc2)CC1`?
CYP2C9 inhib: 96*; Mac1 fbg enh: 0; CYP2C19 inhib: 84*; CD11b adhes inh: 26; CYP2C9 act: 0; CYP2C19 activ: 0.2

Results for COC(=O)c1cccc(NC(=O)c2cccs2)c1C ?
CYP2C9 inhib: 8; Mac1 fbg enh: -2; CYP2C19 inhib: 52*; CD11b adhes inh: 3; CYP2C9 act: 0.9; CYP2C19 activ: 0.5

Results for CCOc1ccc(-n2cnnn2)cc1S(=O)(=O)N1CCCCC1 ?
CYP2C9 inhib: -28; Mac1 fbg enh: 0; CYP2C19 inhib: -14; CD11b adhes inh: 11; CYP2C9 act: 1.3; CYP2C19 activ: 1.1

What do the screens show for `CCOC(=O)c1[nH]c(C)c(CN(CCc2ccccc2)S(C)(=O)=O)c1C`?
CYP2C9 inhib: 56*; Mac1 fbg enh: 1; CYP2C19 inhib: 31; CD11b adhes inh: -6; CYP2C9 act: 0.4; CYP2C19 activ: 0.7

What do the screens show for `S=C(Nc1cccc2ccccc12)N1CCN(c2ncccn2)CC1`?
CYP2C9 inhib: 25; Mac1 fbg enh: -3; CYP2C19 inhib: 58*; CD11b adhes inh: -3; CYP2C9 act: 0.7; CYP2C19 activ: 0.4

How did COC(=O)c1sccc1NC(=O)c1ccc(OC)c(OC)c1 do in these assays?
CYP2C9 inhib: 17; Mac1 fbg enh: -5; CYP2C19 inhib: 11; CD11b adhes inh: 4; CYP2C9 act: 0.8; CYP2C19 activ: 0.9

Results for COC(=O)c1cc(COc2ccc3c(c2)oc(=O)c2ccccc23)c(C)o1 ?
CYP2C9 inhib: 49; CYP2C19 inhib: 52*; CYP2C9 act: 0.5; CYP2C19 activ: 0.5

What do the screens show for `Cc1ccc(NC(=O)CSC2=C(C#N)C(c3ccco3)C3=C(CCCC3=O)N2)cc1` (configuration not stated)?
CYP2C9 inhib: 43; Mac1 fbg enh: -6; CYP2C19 inhib: 18; CD11b adhes inh: -6; CYP2C9 act: 0.6; CYP2C19 activ: 0.8

What do the screens show for `CC(C)CC1NC(=O)N(CC(=O)N2CCN(S(=O)(=O)c3ccccc3)CC2)C1=O` (configuration not stated)?
CYP2C9 inhib: -2; CYP2C19 inhib: -3; CYP2C9 act: 1; CYP2C19 activ: 1

How did Cc1cccc(S(=O)(=O)N(CC(=O)Nc2ccccc2C)Cc2ccco2)c1 do in these assays?
CYP2C9 inhib: 53*; Mac1 fbg enh: 1; CYP2C19 inhib: 43; CD11b adhes inh: 5; CYP2C9 act: 0.5; CYP2C19 activ: 0.6

Screening results as filed in PubChem BioAssay.
